An excerpt weighted towards active compounds, which were near 9.3% of everything screened.
Vaccinia mCherry = qHTS for Stage-Specific Inhibitors of Vaccinia Orthopoxvirus: mCherry Reporter Primary qHTS; Vaccinia virus mCherry reporter infection, fluorescence; Potency, µM (highest dose often 36.5 µM), without a hit: top-dose activity change, negative = inhibition, most hits filed as inhibitors; hit rate 0.63% among 310,000; calls by dose curve; tested in A549 cells; note: potency is the fitted concentration of half-maximal effect; nearly all actives have a fitted effect of over 35% in size
VACV Venus inh = qHTS for Stage-Specific Inhibitors of Vaccinia Orthopoxvirus: Venus Reporter Primary qHTS. Vaccinia virus Venus reporter expression, fluorescence. Potency, µM (doses to about 36.5 µM), inactives show at the top dose activity change, negative = inhibition, most hits filed as inhibitors. hit rate 0.46% among 330,000; calls by dose curve; tested in A549 cells; note: potency is the fitted concentration of half-maximal effect; nearly all actives have a fitted effect of over 30% in size
HCV inh = qHTS Assay for Inhibitors of Hepatitis C Virus (HCV); Huh7.5.1 HCVcc-Cre infection, luciferase reporter, 44 h; Potency, µM (top dose mostly 41.8 µM), for inactives: at the highest dose activity change, negative = inhibition, most hits filed as inhibitors; hit rate 3.4% among 340,000; note: potency is the fitted concentration of half-maximal effect
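Compounds are dispensed onto cells plated 4 h earlier at 1,000 per well, with HCVcc-Cre virus (about 0.5 moi) added next. Following 44 h of culture, luminescent signal is measured for 15 sec after 15 min with substrate at room temperature.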
FMDV antiviral = High Throughput Screening for Foot and Mouth Disease Virus Antivirals; FMDV antiviral cell-based qHTS; Potency, µM (highest dose often 57.9 µM), for inactives: at the top dose activity change, negative = inhibition, hits mostly inhibitors; hit rate 1.2% among 410,000; AID 1159524, 2015; calls by dose curve; tested in HEK293T cells; note: read-out not given here; potency is the fitted concentration of half-maximal effect; nearly all actives have a fitted effect of over 45% in size
Sm TGR block = qHTS Assay for the Inhibitors of Schistosoma Mansoni Peroxiredoxins | purified TGR, DTNB reduction, TNB absorbance 405 nm | Potency, µM (top dose mostly 114 µM), for inactives: at the top dose activity change, negative = inhibition, hits mostly inhibitors | hit rate 3% among 360,000; note: potency is the fitted concentration of half-maximal effect; nearly all actives have a fitted effect of over 60% in size
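Kinetic colorimetric format: TGR-catalysed, NADPH-driven DTNB reduction monitored via TNB absorbance. Enzyme dispensed at 20 nM; compound exposure 15 min at room temperature before reaction start.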
HCMV antiviral = qHTS Assay for inhibitors of the human cytomegalovirus (HCMV); activity change, negative = inhibition, % at 57.5 µM; HFF cells, HCMV-luciferase reporter, 72 h; active compounds read low; AID 1259415, 2018; hit rate 4.5% among 410,000; in the data active = activity change below about -60%; inconclusive = no clear call, values can overlap the other calls; inactive = above about -39%
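Inhibition of viral replication was scored as loss of reporter luminescence in HFFs infected with HCMV-luciferase (MOI 1 PFU/cell) for 72 h; compounds tested at 2 doses, normalized to buffer and Salinomycin controls.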
Numbers without * were called inactive; i = inactive; u = inconclusive; x = not tested or not shown; ! = not active in a repeat; [ ] = another dose, or the depositor's remark. Unless noted, calls come from the whole dose curve; as a rule, active = well fitted curve in the direction sought with a large enough effect; inconclusive = small, poorly fitted or top-dose-only effect, or another doubt; inactive = no such curve, though single readings can be large; an effect the other way counts as inactive or inconclusive. % is set by controls: 0 for no effect and ±100 for the full control effect.

SMILES	Vaccinia mCherry	VACV Venus inh	HCV inh	FMDV antiviral	Sm TGR block	HCMV antiviral
C#CCNC(=O)C1=C[C@@H](c2ccc(C#C)cc2)C[C@@H](OCCCCO)O1	i	-12.6%	-26.0%	-11.7%	x	-31.3
CSc1ccccc1NC(=O)CN(C)CC(=O)c1[nH]c(C)c(C(C)=O)c1C	-17.4%	-2.3%	u	35.5µM*	x	28.6
CC(=O)NC(Nc1c(C)n(C)n(-c2ccccc2)c1=O)C(Cl)(Cl)Cl (configuration not stated)	x	x	18.3%	-5.5%	39.8µM*	5.4
Cc1ccc(N=c2c([N+](=O)[O-])nn(-c3ccc(Cl)cc3)n2O)cc1C	-5.7%	-0.2%	10.8%	-12.3%	-18.8%	14.7
COc1ccc(-c2noc(CCC(=O)Nc3ccccc3Cl)n2)cc1OC	-8.5%	-9.5%	x	-26.3%	-7.2%	-16.6
CCn1c(-c2ccc(N(C)C)cc2)nc2ccccc21	x	x	u	-27.3%	6.3%	-96.1*
CCCCN(C)CC(O)Cn1cc(/C=C/C(=O)c2ccc(OC)c(OC)c2)c2ccccc21 (configuration not stated)	u	-20.5%	x	-4.1%	-3.0%	-107.7*
CC(=O)NC(c1ccco1)c1cc(Cl)c2ccc(Cl)nc2c1O (configuration not stated)	x	x	x	0.0%	u	-28.7
CCOC(=O)c1c(S(=O)(=O)NCC(=O)Nc2ccccc2F)c(C)n(C)c1C	x	x	7.0%	20.9%	7.8%	-33.0
O=S(=O)(Nc1c(S(=O)(=O)c2ccccc2)c2nc3ccccc3nc2n1C1CCCCC1)c1ccccc1	12.6µM*	10µM*	8.3%	u	-21.0%	34.8
NC(=O)c1ccccc1NC(=O)CSC1=NCCS1	x	x	5.4%	-4.3%	-3.1%	u
NC(=S)Nc1ccc(Cl)c(Cl)c1	x	x	0.6%	6.8%	10.8%	-60.1*
Cc1ccc(S(=O)(=O)N2CCCCC2)cc1NC(=O)CNC(C)c1ccc(Cl)c(Cl)c1 (configuration not stated)	x	x	8.91µM*	-13.8%	-2.8%	-1.1
Cn1cc(P(=S)(N2CCOCC2)N2CCOCC2)cc1P(=O)(N1CCOCC1)N1CCOCC1	1.8%	-7.0%	1.5%	-6.4%	5.0%	15.8
Cc1nc(N2CCC(C)CC2)c2c(C)c(C(=O)Nc3ccc(C(F)(F)F)cc3)sc2n1	i	-8.5%	11.2µM*	u	2.6%	-12.2
COc1ccc2c(c1)CC/C(=C\Nc1ccc3c(c1)OCO3)C2=O	-24.6%	-10.0%	7.08µM*	x	6.31µM*	-7.8
CN(C)CCn1c(=O)n(Cc2ccco2)c(=O)c2c3c(sc21)CCCCC3	x	x	u	-15.7%	7.1%	-24.8
CC(=NNC(=S)N1CC2CCC(CC2)C1)c1cnccn1	15.8µM*	u	u	-16.6%	x	-95.8*
CC(=O)NCc1ccc2[nH]c(C)cc2c1	-18.1%	-1.5%	18.5%	1.2%	39.8µM*	33.4
O=C(Nc1ccc2nc(-c3ccccc3)[nH]c2c1)c1cccs1	-11.6%	-13.6%	u	x	0.0%	-79.4*
Cc1cccc(N2CCN(S(=O)(=O)c3ccc(-c4coc(C)n4)cc3)CC2C)c1 (configuration not stated)	x	x	-15.1%	-22.0%	-0.8%	0.0
COc1ccc(C(=O)NC2CCN(C(=S)NCc3ccco3)CC2)cc1	-14.2%	-4.9%	11.7%	x	-11.6%	-16.5
COc1ccccc1C(=O)Nc1ccnn1C1CCN(C(=O)c2ccoc2C)CC1	-9.1%	-17.5%	6.4%	5.7%	-19.0%	-62.8*
CCNC(=O)CSC1=N/C(=C\c2ccc(O)c(OCC)c2)C(=O)N1c1ccc(OC(F)F)cc1	-8.2%	45.3%	-20.1%	11.6%	-6.5%	-70.5*
CC(C(=O)Nc1sc2c(c1C(=O)NCC1CCCO1)CCC2)N1C(=O)c2ccccc2C1=O (configuration not stated)	-19.0%	-10.8%	-12.1%	-27.0%	-8.3%	-100.2*
SMILES	Vaccinia mCherry	VACV Venus inh	HCV inh	FMDV antiviral	Sm TGR block	HCMV antiviral
COc1ccc(N/N=C(/C#N)S(=O)(=O)c2nsc(C)c2C#N)cc1	x	-11.9%	6.3%	31.7%	u	0.3
Cn1cc(C(=O)NCCO)c(=O)c2ccccc21	-6.9%	-6.7%	7.2%	2.3%	-1.5%	0.6
O=C1C=CC(=O)N1Cc1ccccc1	-8.7%	-24.6%	30.8%	u	u	-12.2
COC1CC2C=C(C)C=CC=CC(=O)NC(c3ccccc3)CC=CCCC(O)CC(=O)C2=C1O (configuration not stated)	7.08µM*	2.82µM*	x	2.51µM*	x	-100.3*
Cc1cc(NC(=O)c2noc3c2CCc2ccccc2-3)n(-c2ccccc2)n1	-6.0%	-27.1%	7.1%	-21.8%	6.0%	0.4
Cc1cc(C)c(CSc2ncc(-c3ccc([N+](=O)[O-])cc3)[nH]2)c(C)c1	-0.4%	-28.6%	11.2µM*	0.0%	11.8%	-13.5
Cc1cc(/C=C2/NC(=O)N(Cc3ccccc3F)C2=O)c(C)n1C	x	x	u	-1.9%	u	-25.5
COc1ccc(CCn2c(O)c(C=Nc3ccc(F)cc3)c(=O)[nH]c2=O)cc1OC	x	x	-6.2%	31.6µM*	-8.4%	-11.7
NC(=O)c1ccc(NC(=O)COC(=O)C2COc3ccccc3O2)cc1 (configuration not stated)	-20.6%	-12.4%	17.5%	-13.5%	x	3.1
O=C(CSC1=N/C(=C/c2ccco2)C(=O)N1c1ccc(OC(F)F)cc1)NC1CCS(=O)(=O)C1 (configuration not stated)	-5.8%	-5.0%	8.4%	-26.1%	39.8µM*	-5.7
CCOc1ccc(S(=O)(=O)Nc2cc3c(C(=O)OCc4ccccc4)c(C)oc3c3ccccc23)cc1	-26.2%	-20.3%	x	6.4%	-27.3%	-84.0*
Cc1ccc(NC(=O)c2ccc(C)c(S(=O)(=O)N3CCCCCC3)c2)cc1	-1.3%	-12.9%	x	-17.8%	16.1%	u
